Measured values as given in PubChem BioAssay (NCI).
Compounds without any hit were thinned out: in the full panel of roughly 83,000, 20% have a hit.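 A percent growth of 40 corresponds to 60% growth inhibition; 0 means no net growth; -100 means all cells died. Active threshold: below 10.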 Unmarked numbers belong to inactive results. Active and inactive are the calls of the source.

Experiments:
Experiment in all cases: NCI-60 one-dose screen, 48 h (100 = growth as untreated, 0 = no growth, -100 = all killed)
[1] = tested on: RPMI-8226 leukemia; conditions: 10 µM unless noted
[2] = tested on: OVCAR-8 ovarian; conditions: 10 µM unless noted
[3] = tested on: OVCAR-5 ovarian; conditions: 10 µM unless noted
[4] = tested on: OVCAR-4 ovarian; conditions: 10 µM unless noted
[5] = tested on: SK-OV-3 ovarian; conditions: 10 µM unless noted
[6] = tested on: IGROV1 ovarian; conditions: 10 µM unless noted
[7] = tested on: OVCAR-3 ovarian; conditions: 10 µM unless noted
[8] = tested on: HS 578T breast; conditions: 10 µM
[9] = tested on: NCI/ADR-RES ovarian; conditions: 10 µM unless noted
[10] = tested on: BT-549 breast; conditions: 10 µM unless noted
[11] = tested on: MDA-MB-435 melanoma; conditions: 10 µM unless noted
[12] = tested on: SW-620 colon; conditions: 10 µM unless noted
[13] = tested on: MCF7 breast; conditions: 10 µM unless noted
[14] = tested on: HCT-116 colon; conditions: 10 µM unless noted
[15] = tested on: HCC-2998 colon; conditions: 10 µM unless noted
[16] = tested on: KM12 colon; conditions: 10 µM unless noted
[17] = tested on: T-47D breast; conditions: 10 µM unless noted

Structure (SMILES) | growth [1] | growth [2] | growth [3] | growth [4] | growth [5] | growth [6] | growth [7] | growth [8] | growth [9] | growth [10] | growth [11] | growth [12] | growth [13] | growth [14] | growth [15] | growth [16] | growth [17]
CC(=O)c1nn(-c2ccccc2)/c(=N\N=C\c2coc3ccc(F)cc3c2=O)s1 | 91.9% | 107% | 110% | 108% | 98.9% | 87.2% | 111% | 95.1% | 104% | 105% | 103% | 98.7% | 90.3% | 96% | 111% | 101% | 
O=C1C=CC(=O)N1c1cccc(N2C(=O)C=CC2=O)c1 | 91.7% | 106% | 102% | 98.1% | 111% | 111% | 66.4% | 114% | 110% | 113% | 103% | 4.72% (active) | 65.9% | 24.7% | 130% | 122% | -13.6% (active)
Oc1ccc(-c2cnc(-c3ccccc3)[nH]2)c(O)c1 | 38.7% | 119% | 116% | 106% | 113% | 94.3% | 107% | 97.7% | 113% |  | 110% | 109% | 83.3% | 78.6% | 117% | 102% | 107%
CN(C)c1ccc(N2Cc3ccccc3OC3=C2C(=O)c2c(O)ccc(O)c2C3=O)cn1 | -17.2% (active) | -12.1% (active) | -50.6% (active) | -98.2% (active) | -7.84% (active) | -63.3% (active) | -95.8% (active) |  | 3.51% (active) | -71.2% (active) | -21.3% (active) | -58.3% (active) | -55% (active) | -86.8% (active) | -75.2% (active) | -41.9% (active) | -47.9% (active)
CCCCCCCCCCCC1=NC(C)(C)CN1C(C)(C)CO | 1.29% (active) | 69.4% | 73.2% | 64.4% | 73.8% | 53.2% | 76.7% |  | 65% | 76.6% | -25.2% (active) | 10.8% | 24.3% | 8.08% (active) | -75.5% (active) | -10.2% (active) | 45.3%
CC(=O)c1cc(C(=O)c2ccc3c(c2)Sc2ccccc2N3)c2c(C)cccn12 | 15.7% | 18.8% | 45.4% | 47% | 25.1% | 34.1% | -27.5% (active) | 56.2% | 9.46% (active) | 18.2% | -26.9% (active) | 28.8% | 24.5% | 6.07% (active) | 22.8% | 11.8% | 58.1%
Nc1nc2ccc([C@@H]3Nc4ccc5[nH]ncc5c4[C@H]4[C@H]5CCC(C5)[C@H]43)cc2s1 | 19.5% | 37.5% | 21.3% | 14.4% | -17.5% (active) | 33.3% | -6.66% (active) | 8.66% (active) | 17.4% | 36.7% | -62.4% (active) | -3.94% (active) | -0.0226% (active) | 12.1% | 49.3% | 3.63% (active) | 
Oc1c(-c2cc(C(F)(F)F)[nH]n2)cc(Cl)c(OCc2ccc(Cl)cc2)c1-c1ccc(Cl)c(C(F)(F)F)c1 | -27.9% (active) | 9.67% (active) | 30.3% | 19% | 6.29% (active) | 19.8% | 10.5% | 5.31% (active) | 9.38% (active) | -11.9% (active) | -16.9% (active) | 8.41% (active) | 2.3% (active) | -23.8% (active) | 12.7% | 1.97% (active) | 
O=C(OCc1ccc2c(Cl)cc(Cl)c(O)c2n1)c1cc2ccccc2[nH]1 | -37.4% (active) | -24.9% (active) | -55.2% (active) | -70.4% (active) | 67.5% | -89.5% (active) | -92.1% (active) |  | -35.3% (active) | -76.3% (active) | -89.4% (active) | -66.2% (active) | -35.7% (active) | -73.3% (active) | -73.1% (active) | -63.9% (active) | -57.2% (active)
